Assay outcomes deposited in PubChem BioAssay by The Scripps Research Institute Molecular Screening Center.
FBW7 activator: human FBW7 E3 ligase activation, primary screen. AID 1259310. normalized activity (activation), % at 26.1 µM. 0.13% of 650,000 active. Q969H0. AlphaScreen FBW7–phospho-cyclin E peptide binding, activator screen; in the data active means normalized activity above about 1.9%;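 further: purified mutant Fbw7 with reduced substrate affinity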
GPR151 ag: activates the human receptor GPR151. PathHunter beta-arrestin GPR151 cells, luminescence. 1% of 650,000 active. AID 1508602. Q8TDV0. activation, % at 11.2 µM; in the data active means activation above about 4.9%
TEAD-YAP block: TEAD-YAP interaction inhibition; inhibition, % at 9.12 µM; 1.4% of 640,000 active; HEK-TIYL cells, TEAD-Gal4/YAP UAS-luciferase luminescence; in the data active means inhibition above about 32%
MITF inh: inhibitors of human MITF; O75030; inhibition, % at 2.6 µM; AID 1259374; AlphaScreen MITF homodimerization, bead proximity signal; 0.91% of 650,000 active; in the data active means inhibition above about 50%
Target sequence (O75030 whole entry, looked up): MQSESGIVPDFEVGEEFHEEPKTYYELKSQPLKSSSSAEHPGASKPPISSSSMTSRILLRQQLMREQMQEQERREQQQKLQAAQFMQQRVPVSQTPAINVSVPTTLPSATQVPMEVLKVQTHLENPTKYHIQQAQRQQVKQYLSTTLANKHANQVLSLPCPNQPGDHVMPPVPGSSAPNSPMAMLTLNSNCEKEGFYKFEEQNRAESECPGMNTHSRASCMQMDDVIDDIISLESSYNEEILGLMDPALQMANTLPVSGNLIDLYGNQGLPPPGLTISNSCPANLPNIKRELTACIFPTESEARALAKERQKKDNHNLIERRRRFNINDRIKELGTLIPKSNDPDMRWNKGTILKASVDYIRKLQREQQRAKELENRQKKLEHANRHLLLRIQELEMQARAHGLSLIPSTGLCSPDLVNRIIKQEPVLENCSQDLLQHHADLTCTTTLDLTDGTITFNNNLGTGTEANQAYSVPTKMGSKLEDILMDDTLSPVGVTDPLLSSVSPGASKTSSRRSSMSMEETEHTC
MITF confirm: confirmation of human MITF inhibitors. AlphaScreen MITF homodimerization, biotin/His-MITF beads. inhibition, % at 2.6 µM. shares compounds with MITF inh. 16% of 4,700 active;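 active means inhibition above a cutoff derived from the DMSO control wells, cut at about 28% in these data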;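 further: inhibitors lower the bead chemiluminescence by keeping MITF from dimerizing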
AlphaScreen DR: optically interferes with AlphaScreen signal in dose response | shares compounds with MITF inh | AlphaScreen optical interference counterscreen, cell-free | IC50, µM | 6% of 480 active | AID 1259373; call rule not given here
AlphaScreen intf2: AlphaScreen optical interference, counter-screen. shares compounds with MITF inh. 7.6% of 4,700 active. LysRS AlphaScreen counterscreen, signal interference, triplicate. inhibition, % at 2.6 µM. AID 1259376;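 active means inhibition above a cutoff derived from the DMSO control wells, cut at about 30% in these data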
Large screens that a line does not name were inactive (follow-up assays come after a bar, where shown). This is a sample that favours compounds with a hit; in the whole collection about 3.5% have one here.

CN(C)CCN(C)Cc1ccc(-c2ccccc2)cc1	MITF inh 52 | MITF confirm inactive | AlphaScreen intf2 inactive
Nc1cc(C(=O)N=Nc2c(O)[nH]c3ccc(Br)cc23)n[nH]c1=O	none
O=C1N[C@H](Cc2ccccc2)C(=O)N2C[C@@H](NCc3cnn(-c4cccc(Cl)c4)c3)C[C@@H]12	none
N#CC1=C(N)Oc2c(ccc3cccnc23)C1c1ccccc1F (stereo not given)	TEAD-YAP block 58.4
C=CCc1ccccc1OCCOc1ccc(/C=C2/C(=N)N3N=C(C(C)C)SC3=NC2=O)cc1OC	none
Cc1cc(C)cc(NC(=S)N(CCN2CCCCCC2)Cc2ccco2)c1	none
CC(=O)Nc1ccc(N2CCOCC2)cc1	none
COCCn1c(C)cc(/C=C2\C(=O)NC(=O)N(Cc3ccco3)C2=O)c1C	none
COc1ccc(N(C2=NCCCS2)S(=O)(=O)c2ccc(OC)cc2)cc1	MITF inh 56 | MITF confirm inactive | AlphaScreen intf2 inactive
O=S(=O)(c1ccccc1)N1CCN(Cc2ccccc2Br)CC1	MITF inh 72.9 | MITF confirm inactive | AlphaScreen intf2 inactive
COc1ccc(CNc2ccccn2)cc1OC	none
NC(=O)c1cc(NC(=O)COC(=O)COc2cccc(C(F)(F)F)c2)cc(C(N)=O)c1	MITF inh 53 | MITF confirm 48 | AlphaScreen DR inactive | AlphaScreen intf2 inactive
COc1ccc(OC)c(CN2CCN(Cc3cc(OC)c(OC)c(OC)c3)CC2)c1	MITF inh 68 | MITF confirm inactive | AlphaScreen intf2 inactive
COCCNc1cc(-c2ccccn2)nc(-c2ccccn2)n1	MITF inh 116 | MITF confirm 118 | AlphaScreen intf2 100
COc1cc(CN2CCC3(C=Cc4ccccc43)CC2)cc2c1OCO2	none (no result: FBW7 activator, TEAD-YAP block, MITF inh)
CCC(C)NS(=O)(=O)c1ccc(NC(=O)CN2CCOCC2)cc1 (stereo not given)	MITF inh 54.1 | MITF confirm inactive | AlphaScreen intf2 inactive
CCOCCCNc1ncnc2c1nnn2Cc1ccccc1Cl	none
Cc1cc(Cl)c(OCCOCCN2CCN(C)CC2)c(Br)c1	MITF inh 77 | MITF confirm inactive | AlphaScreen intf2 inactive
Cc1c(NC(=O)Cc2ccc(Cl)cc2)c(=O)n(-c2ccccc2)n1C	none
Cc1ccc(C(NC(=O)/C=C\c2ccc3c(c2)OCO3)C(=O)Nc2ccc3c(c2)OCO3)cc1 (stereo not given)	MITF inh 68 | MITF confirm inactive | AlphaScreen intf2 inactive
CC(C)(C)c1csc(CN2CCN(CC(=O)NC3CCCCC3)CC2)n1	none
CCN(O)C(=O)Nc1cccc(Cl)c1	MITF inh 70 | MITF confirm inactive | AlphaScreen intf2 inactive
Cc1nn(C(=O)c2ccc3c(c2)OCO3)c(N)c1-c1ccccc1	MITF inh 51.6 | MITF confirm inactive | AlphaScreen intf2 inactive
COc1cc(C(=O)N2CCN(CC3CC=CCC3)CC2)cc(OC)c1OC (stereo not given)	none
Clc1ccc(CN2CCN(Cc3ccco3)CC2)cc1	MITF inh 86 | MITF confirm inactive | AlphaScreen intf2 inactive
O=C(NC1CCCCC1)N1CCN2C(=O)[C@H]3CCCN3C(=O)[C@H]2C1	MITF inh 78.8 | MITF confirm 73.2 | AlphaScreen DR inactive | AlphaScreen intf2 inactive
c1ccc(CNc2nc(-c3ccccn3)nnc2-c2ccccc2)cc1	MITF inh 106 | MITF confirm 101 | AlphaScreen intf2 100
O=C(/C=C/c1ccccc1)Nc1cccc([N+](=O)[O-])c1	none
CCn1c2ccccc2c2cc(CN3CCN(Cc4cc(OC)c(OC)cc4OC)CC3)ccc21	MITF inh 69.2 | MITF confirm inactive | AlphaScreen intf2 inactive
Cc1cncc2c(S(=O)(=O)N3CC[C@@H](NC(=O)C(O)c4ccc(F)cc4F)C3)cccc12 (stereo not given in full)	MITF inh 59 | MITF confirm 58 | AlphaScreen DR inactive | AlphaScreen intf2 inactive
CCCN1CCC2(CC1)NC(=O)N(CC(=O)NCCc1ccccc1)C2=O	none
CN(C)c1nc(-c2ccccn2)nnc1-c1ccccc1	MITF inh 102 | MITF confirm 107 | AlphaScreen intf2 100
COc1cccc2cc(C(=O)N3CCC(Cn4cnc5ccccc54)CC3)oc12	MITF inh 60 | MITF confirm inactive | AlphaScreen intf2 inactive
O=C(Nc1ccc(I)cc1)Oc1ccc([N+](=O)[O-])cc1	none
CCOC(=O)c1cnc2c(Cl)cccc2c1NCc1ccco1	none
Brc1ccccc1CN1CCN(Cc2c[nH]c3ccccc23)CC1	MITF inh 59 | MITF confirm inactive | AlphaScreen intf2 inactive
Cc1ccccc1-c1cc(C(=O)Nn2cnnc2)c2ccccc2n1	none
NC(=O)c1cncc(-c2cccs2)c1	MITF inh 70 | MITF confirm 65 | AlphaScreen DR inactive | AlphaScreen intf2 inactive
NCCNC(=O)/C(=N\O)c1ccccc1	none
Cc1ccc(-c2cc(C(F)(F)F)n3nc(C(=O)Nc4c(Cl)cccc4Cl)cc3n2)cc1	none
C=CCNC(=O)N1CCN(Cc2nc3ccccc3n2Cc2ccccc2)CC1	MITF inh 78.5 | MITF confirm inactive | AlphaScreen intf2 inactive
COc1cccc(CN2CCN(C(=O)c3ccco3)CC2)c1	MITF inh 55 | MITF confirm inactive | AlphaScreen intf2 inactive
CCOC(=O)c1ccccc1NC(=O)CCc1c(C)nc2ncnn2c1C	none
COC(=O)COc1ccc(/C=N/N2C(=O)C3C4C=CC(C4)C3C2=O)cc1 (stereo not given)	none
Cc1cccc(NC(=O)c2ccc(COc3ccccc3Br)cc2)n1	MITF inh 70 | MITF confirm inactive | AlphaScreen intf2 inactive
Cc1ccc(NCc2ccc(O)c3ncccc23)cc1	MITF inh 53 | MITF confirm 105 | AlphaScreen intf2 100
CCOc1ccc(C2Oc3c(cccc3OC)C=C2[N+](=O)[O-])cc1OCC (stereo not given)	none
CCN(CC)Cc1ccc(O)c2ncccc12	TEAD-YAP block 51, MITF inh 93 | MITF confirm 102 | AlphaScreen intf2 100
COc1cc(OC)c(OC)cc1CN1CCN(Cc2ccc(OC)c(OC)c2OC)CC1	MITF inh 58.8 | MITF confirm inactive | AlphaScreen intf2 inactive
COc1ccc(NC(=O)CCC(=O)OCC(=O)c2ccc(Cl)c(Cl)c2)cc1	MITF inh 62 | MITF confirm inactive | AlphaScreen intf2 inactive
CCOC(=O)N1CCN(c2cccc(C)c2C)CC1	none
CN(C)CCNC(=O)CN(C)S(=O)(=O)c1ccc(Br)cc1	none
O=C(CN1CCN(S(=O)(=O)c2ccccc2)CC1)c1ccco1	none
COc1cc(OC)cc(C(=O)N2CCN(Cc3ccc(C(F)(F)F)cc3)CC2)c1	MITF inh 52 | MITF confirm inactive | AlphaScreen intf2 inactive
